The values below come from PubChem BioAssay (Tox21).

Unmarked numbers belong to inactive results. Inconclusive results are not listed. Activity calls are given as the source filed them. Unless noted, calls come from the whole dose curve; as a rule, active = well fitted curve in the direction sought with a large enough effect in the repeat runs; inconclusive = weak or mixed curves; inactive = no such curve, though single readings can be large; an effect the other way counts as inactive or inconclusive.

The nature of test [1]: qHTS assay to identify small molecule antagonists of the estrogen receptor alpha (ER-alpha) signaling pathway using the BG1 cell line in the presence of 0.1 nM 17-beta-estradiol - cell viability counter screen (AID 1259241). Note: nearly all actives have a fitted effect of over 40% in size. Note: potency is the fitted concentration of half-maximal effect. An outline of the steps: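 Following 5 days in phenol red-free medium with charcoal-stripped serum, VM7Luc4E2 cells received test compounds alongside 0.1 nM 17beta-estradiol (final) at 37C for 22 hr. Live cells were then quantified via protease-substrate fluorescence.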

Test [2] is described as follows: qHTS assay to identify small molecule phospholipidosis (PLD) inducers (AID 1259344; active = well fitted curve in the direction sought with a large enough effect; an effect the other way counts as inactive or inconclusive; note: potency is the fitted concentration of half-maximal effect). An outline of the steps:
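Quantitative HTS in HepG2: compound plus LipidTOX Red dye for 24 h, paraformaldehyde fixation with Hoechst 33342, widefield high-content imaging; amiodarone as positive and DMSO as negative control.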

Test [3] is described as follows: qHTS assay to identify small molecule HDAC inhibitors (AID 1259364). Note: nearly all actives have a fitted effect of over 45% in size. Note: potency is the fitted concentration of half-maximal effect. Put shortly:
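Homogeneous cell-based luminescent assay of endogenous class I/II HDAC activity; HCT-116 cells, 2 h compound exposure, 30 min HDAC-Glo development at RT.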
(Quantitative high-throughput screening tests each substance at several concentrations.)

Test [4] can be described thus: qHTS assay to identify small molecule HDAC inhibitors - cell viability counter screen (AID 1259365). Note: nearly all actives have a fitted effect of over 50% in size. Note: potency is the fitted concentration of half-maximal effect. An outline of the steps: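 HCT-116 wild-type, overnight attachment; 2hr drug exposure, 37C; CellTiter-Glo luminescent ATP readout after 30min RT.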
The nature of test [5]: qHTS assay to identify small molecule agonists of the sonic hedgehog signaling (Shh) pathway - cell viability counter screen (AID 1259366). Note: nearly all actives have a fitted effect of over 50% in size. Note: potency is the fitted concentration of half-maximal effect. Put shortly:
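Compounds in DMSO were pin-transferred onto 3T3 Gli1-Luc cells that had settled 4hr; plates then stood 24hr at 37C and 5% CO2. One hour before the end, CellTiter-Fluor was added and fluorescence recorded.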

Test [6] can be described thus: qHTS assay to identify small molecule antagonists of the sonic hedgehog signaling (Shh) pathway - cell viability counter screen (AID 1259367). Note: nearly all actives have a fitted effect of over 55% in size. Note: potency is the fitted concentration of half-maximal effect. An outline of the steps:
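Seed 3T3 Gli1-Luc cells at 2,000 per well; incubate 4 hr; add compound in DMSO, then conditioned medium; incubate at 37C with 5% CO2; add CellTiter-Fluor after 23 hr; read fluorescence 1 hr later.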

The nature of test [7]: qHTS assay to identify small molecule agonists of the sonic hedgehog signaling (Shh) pathway (AID 1259368; calls by dose curve;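 note: NIH/3T3-derived 3T3Gli1-Luc cells carrying a stable Gli1-driven firefly luciferase reporter; series mostly up to about 92 µM; nearly all actives have a fitted effect of over 15% in size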). Put shortly: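 Steps: seed 3T3 Gli1-Luc cells, incubate 4 hr at 37 C, pin-transfer compounds in DMSO alongside a positive control, incubate 24 hr, add luciferase detection reagent, wait 30 min at room temperature, read luminescence.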
Test [8] in a line: qHTS assay to identify small molecule agonists of the estrogen receptor beta (ER-beta) signaling pathway - cell viability counter screen (AID 1259380). Note: nearly all actives have a fitted effect of over 30% in size. Note: potency is the fitted concentration of half-maximal effect. Put shortly:
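Same-well viability counter screen. Cells: ER-beta-UAS-bla HEK293T, plated 6 hr before compound, in 2% charcoal-stripped FBS. Compound exposure 16 hr, 37C; viability by CellTiter-Glo luminescence after 30 min at room temperature.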

The nature of test [9]: qHTS assay to identify small molecule antagonists of the estrogen receptor beta (ER-beta) signaling pathway - cell viability counter screen (AID 1259382). Note: nearly all actives have a fitted effect of over 55% in size. Note: potency is the fitted concentration of half-maximal effect. Put shortly:
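Following a 6 hr plating period, HEK293T cells carrying a UAS-driven beta-lactamase reporter under ER-beta control received compounds and 1nM E2 (final). After 16 hr at 37C and 2 hr substrate loading, CellTiter-Glo luminescence indicated viability.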

The nature of test [10]: qHTS assay to identify small molecule agonists or antagonists of the thyroid stimulating hormone receptor (TSHR) signaling pathway - wild type cell line counter screen (AID 1259384; calls by dose curve). Put shortly: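 Wild-type Hek293 cells, 800/well, 18 h at 37C, then compound with Ro20-1724 for 30 min RT. cAMP by HTRF (cAMP-d2/anti-cAMP cryptate), 1 h RT, fluorescence read. 15 concentrations, triplicates.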

Test [11] addresses Thyrotropin receptor (Homo sapiens) (UniProt P16473). As to the kind of experiment: qHTS assay to identify small molecule antagonists of the thyroid stimulating hormone receptor (TSHR) signaling pathway (AID 1259385; calls by dose curve; note: nearly all actives have a fitted effect of over 20% in size). Put shortly:
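TSHR-HEK293 cells (800/well) plated 18 h, then compounds with Ro20-1724 and TSH at 1.5 ng/mL final, 30 min at room temperature. cAMP quantified by HTRF (cAMP-d2/anti-cAMP-cryptate, 1 h); 15 concentrations in triplicate.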

For test [12], the target named is Estrogen receptor beta (Homo sapiens) (UniProt Q92731). The test is described as follows: qHTS assay to identify small molecule antagonists of the estrogen receptor beta (ER-beta) signaling pathway (AID 1259378; active = well fitted inhibition curve with a large enough effect in the signal ratio in the repeat runs, not every such curve was filed as active; the % refers to the signal ratio). Put shortly: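 ER-beta-UAS-bla HEK293T cells in 2% charcoal-stripped FBS medium treated with compound plus 1nM final 17-beta-estradiol for 16 hr at 37C. Beta-lactamase reporter read by FRET substrate fluorescence after 2 hours at room temperature.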

Test [13] can be described thus: qHTS assay to identify small molecule agonists of the androgen receptor (AR) signaling pathway in the presence of an antagonist - cell viability counter screen (AID 1259379). Note: nearly all actives have a fitted effect of over 25% in size. Note: potency is the fitted concentration of half-maximal effect. An outline of the steps:
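Fluorescence from CellTiter-Fluor, added after 15 hr and read 1 hr later, gave cell viability. Cells were MDA-kb2 exposed to compounds (15 concentrations) in the presence of 3.0uM nilutamide at 37C, 0% CO2.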

For test [14], the target named is Androgen receptor (Homo sapiens) (UniProt P10275). As to the kind of experiment: qHTS assay to identify small molecule agonists of the androgen receptor (AR) signaling pathway in the presence of an antagonist (AID 1259381; calls by dose curve; note: nearly all actives have a fitted effect of over 15% in size). Put shortly:
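Cells are MDA-kb2 (human breast carcinoma, MMTV-luc, AR/GR responsive). Nilutamide is present at 3.0uM final throughout; compounds are added at 15 concentrations and incubated 16hr at 37C before ONE-Glo luminescence detection.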

For test [15], the target named is Estrogen receptor (Homo sapiens) (UniProt P03372). The test is described as follows: qHTS assay to identify small molecule agonists of the estrogen receptor alpha (ER-alpha) signaling pathway in the presence of an antagonist (AID 1259383; calls by dose curve; note: nearly all actives have a fitted effect of over 15% in size; note: potency is the fitted concentration of half-maximal effect; for activation: top concentration of the series differs between compounds). Put shortly:
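Cells are hormone-deprived for 5 days (charcoal-stripped FBS, no phenol red), plated for 24hr, spiked with 10.0nM ICI-182,780, then dosed at 15 concentrations. After 22hr at 37C, ONE-Glo luminescence reports ERE-luciferase activity.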

Test [16] shares this target. As to the kind of experiment: qHTS assay to identify small molecule antagonists of the estrogen receptor alpha (ER-alpha) signaling pathway using the BG1 cell line in the presence of 0.1 nM 17-beta-estradiol (AID 1259244). Note: nearly all actives have a fitted effect of over 50% in size. Note: potency is the fitted concentration of half-maximal effect. Put shortly: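 After 5 days in hormone-depleted medium (charcoal-stripped serum, no phenol red), VM7Luc4E2 cells were seeded, incubated 24 h, then co-treated with compound and 0.1 nM (final) estradiol for 22 h before luminescence detection.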

Test [17] concerns the target Estrogen receptor beta (Homo sapiens) (UniProt Q92731). As to the kind of experiment: qHTS assay to identify small molecule agonists of the estrogen receptor beta (ER-beta) signaling pathway (AID 1259377; active = well fitted activation curve with a large enough effect in the signal ratio in the repeat runs, not every such curve was filed as active; the % refers to the signal ratio; note: potency is the fitted concentration of half-maximal effect). An outline of the steps:
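qHTS in ER-beta-UAS-bla HEK293T cells: 6 hr settling, then 16 hr compound at 37C, then LiveBLAzer substrate 2 h at RT before fluorescence reading.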

Test [18] is described as follows: qHTS assay to identify small molecule antagonists of the androgen receptor (AR) signaling pathway using the MDA cell line in the presence of 0.5 nM R1881 - cell viability counter screen (AID 1259242). Note: nearly all actives have a fitted effect of over 45% in size. Note: potency is the fitted concentration of half-maximal effect. An outline of the steps:
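Cytotoxicity toward MDA-kb2 cells is measured by CellTiter-Fluor live-cell protease fluorescence after 16 hr compound exposure at 37C in the presence of 0.5 nM R1881 stimulator.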

The nature of test [19]: qHTS assay to identify small molecule antagonists of the sonic hedgehog signaling (Shh) pathway (AID 1259369; calls by dose curve; note: nearly all actives have a fitted effect of over 45% in size; note: potency is the fitted concentration of half-maximal effect). An outline of the steps:
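Inhibition of Shh signalling is measured as reduced Gli1-response-element firefly luciferase output in an NIH/3T3-derived stable reporter clone stimulated with conditioned medium for 24hr.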

Test [20] concerns the target Androgen receptor (Homo sapiens) (UniProt P10275). As to the kind of experiment: qHTS assay to identify small molecule antagonists of the androgen receptor (AR) signaling pathway using the MDA cell line in the presence of 0.5 nM R1881 (AID 1259243). Note: nearly all actives have a fitted effect of over 50% in size. An outline of the steps: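 Steps: seed MDA-kb2 cells, incubate 5 hr at 37C; pin-transfer compounds in DMSO; add R1881 to 0.5 nM final; incubate 16 hr; add ONE-Glo, wait 30 min at room temperature; read luminescence.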

Thyrotropin receptor (Homo sapiens), sequence (P16473 whole entry, looked up): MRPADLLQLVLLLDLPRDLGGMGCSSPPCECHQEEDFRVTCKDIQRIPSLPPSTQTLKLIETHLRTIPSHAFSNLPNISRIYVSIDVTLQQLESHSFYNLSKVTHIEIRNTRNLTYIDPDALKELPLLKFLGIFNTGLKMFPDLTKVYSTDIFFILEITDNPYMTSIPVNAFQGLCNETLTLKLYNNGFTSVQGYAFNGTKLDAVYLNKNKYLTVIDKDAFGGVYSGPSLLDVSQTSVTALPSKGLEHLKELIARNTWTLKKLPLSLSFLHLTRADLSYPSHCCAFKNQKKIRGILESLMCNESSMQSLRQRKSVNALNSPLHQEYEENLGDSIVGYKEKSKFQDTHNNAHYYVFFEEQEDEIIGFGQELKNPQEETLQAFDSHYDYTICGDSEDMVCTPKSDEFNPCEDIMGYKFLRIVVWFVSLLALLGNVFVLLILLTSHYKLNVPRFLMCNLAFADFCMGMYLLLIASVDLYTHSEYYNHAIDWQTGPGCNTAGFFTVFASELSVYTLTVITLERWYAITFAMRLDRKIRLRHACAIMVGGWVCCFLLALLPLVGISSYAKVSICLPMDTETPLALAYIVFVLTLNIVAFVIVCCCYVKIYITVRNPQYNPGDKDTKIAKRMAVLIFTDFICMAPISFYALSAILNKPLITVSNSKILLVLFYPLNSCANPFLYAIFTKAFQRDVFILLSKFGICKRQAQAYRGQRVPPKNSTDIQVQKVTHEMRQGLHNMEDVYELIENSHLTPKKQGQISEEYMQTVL
Androgen receptor (Homo sapiens), sequence (P10275 whole entry, looked up): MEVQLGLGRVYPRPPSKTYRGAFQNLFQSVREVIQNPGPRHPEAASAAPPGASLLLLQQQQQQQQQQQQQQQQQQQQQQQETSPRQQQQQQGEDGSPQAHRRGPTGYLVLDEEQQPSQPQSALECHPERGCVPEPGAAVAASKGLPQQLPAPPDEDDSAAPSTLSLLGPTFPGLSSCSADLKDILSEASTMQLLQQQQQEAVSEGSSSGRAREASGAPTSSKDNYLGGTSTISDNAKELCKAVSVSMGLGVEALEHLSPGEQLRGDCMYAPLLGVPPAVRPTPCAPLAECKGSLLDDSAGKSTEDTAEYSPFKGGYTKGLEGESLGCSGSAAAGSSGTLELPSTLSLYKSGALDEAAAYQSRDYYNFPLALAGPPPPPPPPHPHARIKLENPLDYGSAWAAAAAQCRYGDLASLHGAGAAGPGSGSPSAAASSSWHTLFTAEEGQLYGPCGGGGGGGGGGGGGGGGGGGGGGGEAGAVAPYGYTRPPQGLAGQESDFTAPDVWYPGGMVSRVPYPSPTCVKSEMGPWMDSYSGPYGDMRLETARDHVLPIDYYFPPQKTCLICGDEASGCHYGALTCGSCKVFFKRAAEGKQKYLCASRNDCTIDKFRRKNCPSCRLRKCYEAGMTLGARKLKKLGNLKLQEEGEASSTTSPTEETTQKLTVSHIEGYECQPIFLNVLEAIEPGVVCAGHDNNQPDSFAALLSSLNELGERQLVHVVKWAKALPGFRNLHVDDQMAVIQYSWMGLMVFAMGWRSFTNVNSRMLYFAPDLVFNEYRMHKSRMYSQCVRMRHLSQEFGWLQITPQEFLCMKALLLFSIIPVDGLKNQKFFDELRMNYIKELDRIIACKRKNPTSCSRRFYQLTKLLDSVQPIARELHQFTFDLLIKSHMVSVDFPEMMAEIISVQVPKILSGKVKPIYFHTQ
Estrogen receptor (Homo sapiens), sequence (P03372 whole entry, looked up): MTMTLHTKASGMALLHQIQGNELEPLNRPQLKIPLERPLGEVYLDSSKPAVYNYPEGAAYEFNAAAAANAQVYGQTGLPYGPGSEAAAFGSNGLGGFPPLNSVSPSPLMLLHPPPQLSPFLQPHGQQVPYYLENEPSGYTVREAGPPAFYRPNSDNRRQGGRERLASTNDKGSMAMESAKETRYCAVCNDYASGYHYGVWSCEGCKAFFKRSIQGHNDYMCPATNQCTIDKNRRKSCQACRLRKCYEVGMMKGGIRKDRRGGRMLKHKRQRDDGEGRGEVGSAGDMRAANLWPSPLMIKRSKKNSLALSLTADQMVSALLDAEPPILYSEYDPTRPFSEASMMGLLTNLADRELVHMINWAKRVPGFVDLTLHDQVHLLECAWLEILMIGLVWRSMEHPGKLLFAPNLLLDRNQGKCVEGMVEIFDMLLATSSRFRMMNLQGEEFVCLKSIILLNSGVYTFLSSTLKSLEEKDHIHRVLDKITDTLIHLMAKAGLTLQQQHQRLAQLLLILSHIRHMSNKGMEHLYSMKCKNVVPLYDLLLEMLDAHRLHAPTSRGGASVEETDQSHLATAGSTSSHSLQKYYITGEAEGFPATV
Estrogen receptor beta (Homo sapiens), sequence (Q92731 whole entry, looked up): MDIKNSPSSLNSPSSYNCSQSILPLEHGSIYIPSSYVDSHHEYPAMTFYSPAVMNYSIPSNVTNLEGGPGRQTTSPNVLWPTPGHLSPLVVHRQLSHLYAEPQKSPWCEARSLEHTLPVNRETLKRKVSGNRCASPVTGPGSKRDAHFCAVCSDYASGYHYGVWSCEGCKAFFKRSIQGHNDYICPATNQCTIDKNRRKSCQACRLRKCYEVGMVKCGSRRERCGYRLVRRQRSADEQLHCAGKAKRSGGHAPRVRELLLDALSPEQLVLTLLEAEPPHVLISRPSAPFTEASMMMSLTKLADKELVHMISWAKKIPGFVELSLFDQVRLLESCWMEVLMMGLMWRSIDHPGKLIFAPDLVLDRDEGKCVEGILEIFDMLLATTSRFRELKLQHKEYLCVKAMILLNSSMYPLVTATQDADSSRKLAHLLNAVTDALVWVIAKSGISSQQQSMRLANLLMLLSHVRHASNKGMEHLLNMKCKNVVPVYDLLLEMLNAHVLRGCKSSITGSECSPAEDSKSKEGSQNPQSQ

For `CC[N+]1(CC)CCC(=C(c2ccccc2)c2ccccc2)C1C` (stereo not given), the Potency entry in test [1], in test [2], in [3], in test [4], in [5] and in test [6] was “inactive” each time. The Potency entry in [8], in test [9], in test [10] and in [11] was “inactive” throughout. Moreover, the compound was classed as inactive in [7].

As to `Nc1ccc(N)c2c1C(=O)c1ccccc1C2=O`, the Potency in [1] is 12.2 µM (active); in [3] it was 21.7 µM (active); in test [4] it was 30.6 µM (active); in test [5] it was 21.7 µM (active); in test [6], 10.9 µM (active); in test [13], 21.7 µM (active). Also, in test [8], the Potency is 7.7 µM (active). Besides, in test [7], the outcome was inactive. For the same compound, the Potency result in [12] and in test [14] was “inactive” each time.

On to `CCN(CC)CCNc1ccc(CNC=O)c2sc3ccc(OC)cc3c(=O)c12`, for which the Potency in [1] is 4.33 µM (active); in test [8] it was 8.63 µM (active); in test [9], 8.63 µM (active). Further, the Potency entry in [4], in test [5], in test [6] and in test [15] was “inactive” in each case. The compound was classed as inactive in [7].

For `COc1ccc(C(=O)c2ccc(OC)cc2O)c(O)c1`, the Potency entry in [1], in test [16], in [4], in test [5], in [6] and in test [12] was “inactive” in each case. The Potency result in [13], in test [8], in test [14], in [9], in [10] and in test [11] was “inactive” in each case. In test [7], the result was inactive. Besides, the Potency in [17] is 48.9 µM (active); in test [15], 8.7 µM (active).

`CCCCCCOC(=O)NC(=N)c1ccc(NCc2nc3cc(C(=O)N(CCC(=O)OCC)c4ccccn4)ccc3n2C)cc1`: the Potency in test [18] was 26.6 µM (active); in [16] it was 23.7 µM (active); in test [19], 1.19 µM (active); in test [8], 11.9 µM (active); in test [9], 11.9 µM (active). Besides, the outcome in [7] was inactive. Moreover, the Potency result in test [15] is “inactive”.

Turning to `CCC(C)(C)CC`, the Potency entry in test [1], in [3], in test [4], in test [5], in test [6] and in test [19] was “inactive” each time. Further, the Potency result in test [17], in [12], in test [13], in test [8] and in [9] was “inactive” throughout. In test [7], the call was inactive.

Consider `CC(COCCO)OCCO` (stereo not given), for which the Potency entry in test [18], in [20], in test [3], in test [4], in test [5] and in [6] was “inactive” throughout. Also, the Potency result in [19], in test [13], in [8], in test [14] and in test [9] was “inactive” in each case. In addition, the compound was classed as inactive in [7].

`CC(C)(C)Cl`: the Potency entry in test [1], in test [16], in test [4], in test [5], in [6] and in test [19] was “inactive” throughout. In addition, the Potency entry in test [12], in test [13], in test [8], in test [9] and in [15] was “inactive” each time. The outcome in test [7] was inactive.

`C[C@H](CCC(=O)O)[C@H]1CC[C@H]2[C@@H]3CC[C@@H]4C[C@H](O)CC[C@]4(C)[C@H]3C[C@H](O)[C@]12C`: the Potency entry in test [18], in [16], in [2], in [3], in test [4] and in test [17] was “inactive” throughout. Moreover, the Potency result in [15] is “inactive”. For the same compound, the call in [7] was inactive. The Potency in test [8] is 48.7 µM (active).

Regarding `C#Cc1cccc(Nc2ncnc3cc(OCCOC)c(OCCOC)cc23)c1`, the Potency entry in [18], in [16], in test [4], in [9], in test [15] and in test [11] was “inactive” each time. Moreover, the Potency in test [2] is 10 µM (active); in test [8], 2.66 µM (active). In test [7], the outcome was inactive.

On to `COC(C)OC`, for which the Potency entry in test [18], in [16], in test [3], in test [4], in test [5] and in test [6] was “inactive” each time. Further, the Potency result in test [19], in test [13], in test [8], in [9], in [15] and in test [11] was “inactive” in each case. Also, the compound was called inactive in test [7].

For `O=C(O)C1(C(=O)Nc2ccc(Cl)cc2Cl)CC1`, the Potency entry in [18], in test [20], in test [16], in test [4], in test [5] and in test [6] was “inactive” in each case. The Potency entry in test [19], in test [14], in test [15], in test [10] and in test [11] was “inactive” in each case. Also, the Potency in test [3] was 13.7 µM (active); in [8] it was 15.4 µM (active). Besides, the compound was classed as inactive in [7].

As to `CCOC(=O)NCCOc1ccc(Oc2ccccc2)cc1`, the Potency result in test [1], in test [3], in test [4], in test [5], in test [6] and in test [9] was “inactive” in each case. The Potency entry in test [15], in [10] and in [11] was “inactive” each time. Also, the call in [7] was inactive. Moreover, in test [13], the Potency was 61.1 µM (active).

For the compound `CCO[C@H](Cc1ccc(OCCc2ccc(OS(C)(=O)=O)cc2)cc1)C(=O)O`, the Potency result in test [18], in [20], in test [16], in test [2], in test [3] and in test [4] was “inactive” each time. For the same compound, the Potency result in test [5], in test [6], in [19], in test [17], in test [12] and in test [13] was “inactive” in each case. Moreover, the Potency entry in [8], in test [14], in test [9] and in test [15] was “inactive” throughout. In test [7], the call was inactive.
